Growth data for 14 compounds are collected here from PubChem BioAssay (NCI).

SMILES strings stand for the structures. Compounds without any hit were thinned out: in the full panel of roughly 83,000, 20% have a hit.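 Negative percent growth values reflect cell death: -40 means 40% of the cells present at the start died, and -100 means all died.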 Unmarked numbers belong to inactive results. Active and inactive are the calls of the source. How the source made its calls: active means growth percent below 10; inactive means the rest.

The test relates to HL-60(TB) leukemia. Description: NCI-60 one-dose screen, 48 h (100 = growth as untreated, 0 = no growth, -100 = all killed). The conditions noted are these: 10 µM unless noted.

For `COc1cc(C(=O)n2nc(NCCCc3ccccc3)c3cc(N)ccc32)cc(OC)c1OC`, the growth is 69.5%.

Turning to `C[C@@H]1CC2C3CCC4=CC(=O)C=C[C@]4(C)[C@@]3(Cl)[C@@H](O)C[C@]2(C)[C@@]1(OC(=O)c1ccco1)C(=O)CCl` (some centres undefined), the growth is 78.2%. The figure for `COc1ccc2nc(NC(=O)c3cccnc3Nc3ccc(S(N)(=O)=O)cc3)sc2c1` is 54.5%; for `Cc1ccc2c(n1)C(=O)C(Br)=C(CC(C)C)C2=O` it is 58.4%. Next, `O=C1Nc2ccc(F)cc2/C1=C/c1nc(-c2ccc(F)cc2)n2ccccc12`: 103%; `Nc1c(C(=O)Nc2cccc3c2OCCO3)sc2nc3c(cc12)CN(Cc1ccccc1)CC3`: 19.1%.

Regarding `COc1ccc(CCN=Cc2ccc(Cl)cc2)cc1OC`, the growth was 86.6%. The figure for `CC(COC(=O)c1ccccc1)N1CC2CCC(C1)O2` (centres undefined) is 101%.

Turning to `N#CC1C(c2ccc(Cl)cc2)=Nc2c(c(-c3ccccc3)nn2-c2ccccc2)C12C(=O)Nc1ccc(Cl)cc12` (centres undefined), the growth is -1.59% (active).

Regarding `C=C[C@@H]1C[C@@H]2Cc3c(C)cc(C)cc3N1O2`, the growth was 0.0364% (active). For `CCOc1ccc(Nc2nc(-c3ccc4c(c3)NC(=O)CO4)cs2)cc1`, the growth is 66.9%.

Regarding `O=C(/C=C/c1ccccc1)Nc1ncc(Cc2ccccc2)s1`, the growth is -45.3% (active). As for `Nc1nc(N)c2c(n1)NC(c1cccc(Nc3ccnc4cc(C(F)(F)F)ccc34)c1)CC(c1ccc(Cl)cc1)=N2` (centres undefined), the growth was 34.3%.

As to `O=C(CN1C(=O)/C(=C/c2ccco2)SC1=S)NCCc1c[nH]c2ccc(F)cc12`, the growth is 95.9%.
